This assay concerns Scedosporium aurantiacum CBS 136046. Kind of assay: growth inhibition relative to DMSO control (OD600); higher = more antifungal activity, active = 80 or more; extreme values may be limits of the assay. Particulars: 5 µM; 72 h; 37 °C.
On to `Nc1ccc2oc(=O)ccc2c1I`, for which the growth inhibition is 8.52% (inactive). With `Cc1[nH]c2ccccc2c1CC(=O)N[C@@H](Cc1ccccc1)C(=O)N(C)c1ccccc1`, the growth inhibition was 10.7% (inactive).

In the case of `CCOc1ccc(/C=N/NC(=O)C2CC2c2ccc(C(C)(C)C)cc2)cc1OCC` (stereo unspecified), the growth inhibition is 18.4% (inactive).

With `COc1ccc(NC(=O)c2cc3ccccn3n2)cc1`, the growth inhibition is 36.8% (inactive). Consider `O=C1CCC(N2C(=O)c3ccccc3C2=O)C(=O)N1` (stereo unspecified), for which the growth inhibition was 22.9% (inactive).

As to `Clc1ccc(Cn2c(CN3CCCC3)nc3ccccc32)cc1`, the growth inhibition was 15.5% (inactive). Regarding `Nc1nc(-c2ccccc2)nc2c1ncn2[C@@H]1O[C@H](COS(=O)(=O)NC(=O)c2ccccc2O)[C@@H](O)[C@H]1O`, the growth inhibition is 30% (inactive). For `C[C@H](NC(CC(=O)c1ccccc1C(F)(F)F)C(=O)O)c1ccccc1` (stereo partly specified), the growth inhibition was 2.25% (inactive). As for `CCCCCOc1ccc(/C=C2\Oc3c(ccc(O)c3O)C2=O)c(O)c1`, the figure is 1.85% (inactive). `O=P(O)(O)C(CCCc1cccc(Oc2ccccc2)c1)S(=O)(=O)O` (stereo unspecified): the growth inhibition is 2.84% (inactive). Regarding `COc1ccc2nc(-c3ccccc3)cc(O)c2c1`, the growth inhibition was 17.5% (inactive).

As to `Cc1c(N)cccc1Cn1ccc(OCCc2cccs2)cc1=O`, the growth inhibition is 2.23% (inactive). As for `c1cnc(NCc2ccc(CNc3ncccn3)cc2)nc1`, the figure is 10.1% (inactive); as for `O=C(NCc1ccc(F)cc1)c1c(O)c2ncccc2[nH]c1=O`, 2.42% (inactive); as for `Cc1oncc1C(=O)Nc1ccc(C(F)(F)F)cc1`, 15.6% (inactive). Consider `Nc1nnnn1CCOc1c2[nH]c3ccc(Cl)cc3c2cc2c1[nH]c1ccc(Cl)cc12`, for which the growth inhibition is 49.3% (inactive). As for `O=C1C=C(c2ccccc2)S(=O)(=O)c2ccccc21`, the figure is 12.3% (inactive). As for `CCc1nc(N)nc(N)c1C#CCc1ccccc1`, the figure is 30.8% (inactive); as for `C[C@@H](NC(=O)c1ccccc1-c1ccccc1)B(O)O`, 0.688% (inactive). In the case of `CCc1oc2ccccc2c1C(=O)c1ccc(O)cc1`, the growth inhibition was 35.1% (inactive). As for `CS(=O)(=O)c1ccc(Oc2ccc(Cl)cc2)cc1`, the growth inhibition is 15.2% (inactive).

Source of the values: the supplement of paper PMC9897528.
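Also: conidia screened in RPMI 1640 medium under 5% CO2, growth read by spectrophotometer, medium with 0.5% DMSO serving as the untreated reference.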
